# Publication PMC5540273 (PLoS ONE, 2017)
# “And” between values parts separate entries of the source, which are not always exact repeats. Equal values may be shown once. Read-outs that look alike come from different tables or passages of the source.
# What was measured:
# MST1 = tested on: T1, MST1; conditions: concentration: 1 μM, replicates: in singlicate, n = 1
# T1 construct: gene STK4
# MST2 = tested on: T2, MST2; conditions: concentration: 1 μM, replicates: in singlicate; n = 1
# T2 construct: gene STK3
# MST3 = tested on: T3, MST3; conditions: concentration: 1 μM, replicates: in singlicate, n = 1
# T3 construct: gene STK24
# MST4 = conditions: concentration: 1 μM, replicates: in singlicate, n = 1
# MTOR = conditions: concentration: 1 μM, replicates: in singlicate, n = 1
# MUSK = conditions: concentration: 1 μM, replicates: in singlicate; n = 1
# MYLK2 = conditions: concentration: 1 μM, replicates: in singlicate, n = 1
# MYLK4 = conditions: concentration: 1 μM, replicates: in singlicate, n = 1
# MYLK = conditions: concentration: 1 μM, replicates: in singlicate, n = 1
# MYO3A = conditions: concentration: 1 μM, replicates: in singlicate, n = 1
# MYO3B = conditions: concentration: 1 μM, replicates: in singlicate, n = 1
# NDR1 = tested on: T4, NDR1; conditions: concentration: 1 μM, replicates: in singlicate, n = 1
# T4 construct: gene STK38
# NDR2 = conditions: concentration: 1 μM, replicates: in singlicate, n = 1
# NEK10 = conditions: concentration: 1 μM, replicates: in singlicate, n = 1
# NEK11 = conditions: concentration: 1 μM, replicates: in singlicate; n = 1
# NEK1 = conditions: concentration: 1 μM, replicates: in singlicate, n = 1
# NEK2 = conditions: concentration: 1 μM, replicates: in singlicate, n = 1
# NEK3 = conditions: concentration: 1 μM, replicates: in singlicate, n = 1
# NEK4 = conditions: concentration: 1 μM, replicates: in singlicate, n = 1
# NEK5 = conditions: concentration: 1 μM, replicates: in singlicate, n = 1
# 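Also: KINOMEscan kinase panel screen.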
smiles,measurement,setting,value
Cc1nnc(-c2ccc3occ(-c4ccc(C(C)O)cc4)c3c2)o1 (centres unmarked),%Inh,MST1,0%
same,%Inh,MST2,0%
same,%Inh,MST3,0%
same,%Inh,MST4,0%
same,%Inh,MTOR,0%
same,%Inh,MUSK,4%
same,%Inh,MYLK2,14%
same,%Inh,MYLK4,4%
same,%Inh,MYLK,26%
same,%Inh,MYO3A,0%
same,%Inh,MYO3B,0%
same,%Inh,NDR1,18%
same,%Inh,NDR2,55%
same,%Inh,NEK10,30%
same,%Inh,NEK11,0%
same,%Inh,NEK1,0%
same,%Inh,NEK2,0%
same,%Inh,NEK3,3%
same,%Inh,NEK4,0%
same,%Inh,NEK5,0%
CC(C)Oc1ccc2c(-c3ccnc(Nc4ccc(N5CCN(C)CC5)cc4)n3)cnn2n1 [GW696155],%Inh,MST1,0%
same,%Inh,MST2,0%
same,%Inh,MST3,59%
same,%Inh,MST4,16%
same,%Inh,MTOR,27%
same,%Inh,MUSK,42%
same,%Inh,MYLK2,61%
same,%Inh,MYLK4,99.6%
same,%Inh,MYLK,17%
same,%Inh,MYO3A,30%
same,%Inh,MYO3B,0%
same,%Inh,NDR1,86%
same,%Inh,NDR2,52%
same,%Inh,NEK10,97.6%
same,%Inh,NEK11,86%
same,%Inh,NEK1,86%
same,%Inh,NEK2,93.3%
same,%Inh,NEK3,98.5%
same,%Inh,NEK4,10%
same,%Inh,NEK5,100%
C[C@@H](Oc1cc(-n2cnc3ccc(NC(=O)NC(C)(C)C)cc32)sc1C(N)=O)c1ccccc1Cl [GSK346294],%Inh,MST1,12%
same,%Inh,MST2,0%
same,%Inh,MST3,13%
same,%Inh,MST4,0%
same,%Inh,MTOR,31%
same,%Inh,MUSK,6%
same,%Inh,MYLK2,0%
same,%Inh,MYLK4,1%
same,%Inh,MYLK,23%
same,%Inh,MYO3A,35%
same,%Inh,MYO3B,0%
same,%Inh,NDR1,17%
same,%Inh,NDR2,17%
same,%Inh,NEK10,0%
same,%Inh,NEK11,0%
same,%Inh,NEK1,0%
same,%Inh,NEK2,5%
same,%Inh,NEK3,5%
same,%Inh,NEK4,0%
same,%Inh,NEK5,26%
CC(C)(CN)c1nc(-c2ccc(Cl)c(O)c2)c(-c2ccncc2)[nH]1.O=C(O)C(F)(F)F [SB-477794],%Inh,MST1; 1 µM,0% and 11%
same,%Inh,MST2,0%
same,%Inh,MST3; 1 µM,0% and 1%
same,%Inh,MST4; 1 µM,11% and 1%
same,%Inh,MTOR; 1 µM,35% and 17%
same,%Inh,MUSK,0%
same,%Inh,MYLK2; 1 µM,0% and 5%
same,%Inh,MYLK4; 1 µM,0% and 6%
same,%Inh,MYLK; 1 µM,1% and 21%
same,%Inh,MYO3A; 1 µM,25% and 59%
same,%Inh,MYO3B; 1 µM,0% and 47%
same,%Inh,NDR1; 1 µM,40% and 49%
same,%Inh,NDR2; 1 µM,63% and 52%
same,%Inh,NEK10; 1 µM,19% and 24%
same,%Inh,NEK11,0%
same,%Inh,NEK1; 1 µM,0% and 100%
same,%Inh,NEK2; 1 µM,12% and 0%
same,%Inh,NEK3; 1 µM,26% and 0%
same,%Inh,NEK4; 1 µM,21% and 10%
same,%Inh,NEK5; 1 µM,13% and 3%
Fc1ccc(-c2ncn(CCCN3CCOCC3)c2-c2ccccn2)cc1 [SB-211742],%Inh,MST1,2%
same,%Inh,MST2,32%
same,%Inh,MST3,9%
same,%Inh,MST4,0%
same,%Inh,MTOR,27%
same,%Inh,MUSK,0%
same,%Inh,MYLK2,3%
same,%Inh,MYLK4,0%
same,%Inh,MYLK,0%
same,%Inh,MYO3A,0%
same,%Inh,MYO3B,10%
same,%Inh,NDR1,13%
same,%Inh,NDR2,0%
same,%Inh,NEK10,0%
same,%Inh,NEK11,0%
same,%Inh,NEK1,0%
same,%Inh,NEK2,7%
same,%Inh,NEK3,28%
same,%Inh,NEK4,0%
same,%Inh,NEK5,16%
Cn1cc(-c2ccc3c(c2)CCN3C(=O)Cc2ccccc2Cl)c2c(N)ncnc21 [GSK2608885],%Inh,MST1,95.3%
same,%Inh,MST2,64%
same,%Inh,MST3,30%
same,%Inh,MST4,13%
same,%Inh,MTOR,8%
same,%Inh,MUSK,29%
same,%Inh,MYLK2,8%
same,%Inh,MYLK4,2%
same,%Inh,MYLK,12%
same,%Inh,MYO3A,34%
same,%Inh,MYO3B,33%
same,%Inh,NDR1,21%
same,%Inh,NDR2,0%
same,%Inh,NEK10,0%
same,%Inh,NEK11,0%
same,%Inh,NEK1,0%
same,%Inh,NEK2,79%
same,%Inh,NEK3,0%
same,%Inh,NEK4,5%
same,%Inh,NEK5,7%
Cc1cccc(Cn2ccn3c(=O)cc(N4CCOCC4)nc23)c1 [GSK2297542],%Inh,MST1,7%
same,%Inh,MST2,0%
same,%Inh,MST3,23%
same,%Inh,MST4,0%
same,%Inh,MTOR,17%
same,%Inh,MUSK,2%
same,%Inh,MYLK2,4%
same,%Inh,MYLK4,6%
same,%Inh,MYLK,41%
same,%Inh,MYO3A,11%
same,%Inh,MYO3B,0%
same,%Inh,NDR1,33%
same,%Inh,NDR2,0%
same,%Inh,NEK10,14%
same,%Inh,NEK11,6%
same,%Inh,NEK1,12%
same,%Inh,NEK2,15%
same,%Inh,NEK3,15%
same,%Inh,NEK4,16%
same,%Inh,NEK5,19%
Nc1nc(-c2ccc3c(N)n[nH]c3c2)cc(N2CCCC2)n1 [GSK2227430],%Inh,MST1,0%
same,%Inh,MST2,0%
same,%Inh,MST3,0%
same,%Inh,MST4,0%
same,%Inh,MTOR,0%
same,%Inh,MUSK,0%
same,%Inh,MYLK2,0%
same,%Inh,MYLK4,2%
same,%Inh,MYLK,9%
same,%Inh,MYO3A,0%
same,%Inh,MYO3B,7%
same,%Inh,NDR1,14%
same,%Inh,NDR2,0%
same,%Inh,NEK10,0%
same,%Inh,NEK11,0%
same,%Inh,NEK1,12%
same,%Inh,NEK2,0%
same,%Inh,NEK3,5%
same,%Inh,NEK4,0%
same,%Inh,NEK5,0%
O=C(NCCNc1ccnc(Nc2ccc(F)cc2)n1)c1cc2ccccc2s1 [GSK1379874],%Inh,MST1,0%
same,%Inh,MST2,0%
same,%Inh,MST3,0%
same,%Inh,MST4,0%
same,%Inh,MTOR,8%
same,%Inh,MUSK,0%
same,%Inh,MYLK2,0%
same,%Inh,MYLK4,0%
same,%Inh,MYLK,15%
same,%Inh,MYO3A,0%
same,%Inh,MYO3B,0%
same,%Inh,NDR1,0%
same,%Inh,NDR2,0%
same,%Inh,NEK10,7%
same,%Inh,NEK11,0%
same,%Inh,NEK1,0%
same,%Inh,NEK2,0%
same,%Inh,NEK3,4%
same,%Inh,NEK4,0%
same,%Inh,NEK5,0%
Nc1nccc(-c2c(-c3ccc(F)cc3)ncn2C2CCN(CC(F)(F)F)CC2)n1 [SB-236560],%Inh,MST1,96.9%
same,%Inh,MST2,0%
same,%Inh,MST3,0%
same,%Inh,MST4,0%
same,%Inh,MTOR,0%
same,%Inh,MUSK,22%
same,%Inh,MYLK2,0%
same,%Inh,MYLK4,0%
same,%Inh,MYLK,1%
same,%Inh,MYO3A,0%
same,%Inh,MYO3B,0%
same,%Inh,NDR1,38%
same,%Inh,NDR2,0%
same,%Inh,NEK10,42%
same,%Inh,NEK11,0%
same,%Inh,NEK1,0%
same,%Inh,NEK2,0%
same,%Inh,NEK3,24%
same,%Inh,NEK4,0%
same,%Inh,NEK5,16%
